# Measured values reported in PMC4336329 (PLoS ONE, 2015).
# The whole screen tested about 310,000 compounds, of which about 14,000 (4.5%) showed an effect of 50% or more. Effects have a minus sign here. The list comes from a sample in which strong results are over-represented; it also holds similar structures and randomly drawn compounds.
# Molecular target: human ether-à-go-go-related gene (hERG) potassium channel (human, UniProt Q12809)
# Assay: primary screen, population patch clamp on CHO cells stably expressing hERG; higher = less effect of the substance
# 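Also: peak tail current of the secondary pulse compared with the same well before compound.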
# Sequence of human ether-à-go-go-related gene (hERG) potassium channel (Q12809 whole entry, looked up): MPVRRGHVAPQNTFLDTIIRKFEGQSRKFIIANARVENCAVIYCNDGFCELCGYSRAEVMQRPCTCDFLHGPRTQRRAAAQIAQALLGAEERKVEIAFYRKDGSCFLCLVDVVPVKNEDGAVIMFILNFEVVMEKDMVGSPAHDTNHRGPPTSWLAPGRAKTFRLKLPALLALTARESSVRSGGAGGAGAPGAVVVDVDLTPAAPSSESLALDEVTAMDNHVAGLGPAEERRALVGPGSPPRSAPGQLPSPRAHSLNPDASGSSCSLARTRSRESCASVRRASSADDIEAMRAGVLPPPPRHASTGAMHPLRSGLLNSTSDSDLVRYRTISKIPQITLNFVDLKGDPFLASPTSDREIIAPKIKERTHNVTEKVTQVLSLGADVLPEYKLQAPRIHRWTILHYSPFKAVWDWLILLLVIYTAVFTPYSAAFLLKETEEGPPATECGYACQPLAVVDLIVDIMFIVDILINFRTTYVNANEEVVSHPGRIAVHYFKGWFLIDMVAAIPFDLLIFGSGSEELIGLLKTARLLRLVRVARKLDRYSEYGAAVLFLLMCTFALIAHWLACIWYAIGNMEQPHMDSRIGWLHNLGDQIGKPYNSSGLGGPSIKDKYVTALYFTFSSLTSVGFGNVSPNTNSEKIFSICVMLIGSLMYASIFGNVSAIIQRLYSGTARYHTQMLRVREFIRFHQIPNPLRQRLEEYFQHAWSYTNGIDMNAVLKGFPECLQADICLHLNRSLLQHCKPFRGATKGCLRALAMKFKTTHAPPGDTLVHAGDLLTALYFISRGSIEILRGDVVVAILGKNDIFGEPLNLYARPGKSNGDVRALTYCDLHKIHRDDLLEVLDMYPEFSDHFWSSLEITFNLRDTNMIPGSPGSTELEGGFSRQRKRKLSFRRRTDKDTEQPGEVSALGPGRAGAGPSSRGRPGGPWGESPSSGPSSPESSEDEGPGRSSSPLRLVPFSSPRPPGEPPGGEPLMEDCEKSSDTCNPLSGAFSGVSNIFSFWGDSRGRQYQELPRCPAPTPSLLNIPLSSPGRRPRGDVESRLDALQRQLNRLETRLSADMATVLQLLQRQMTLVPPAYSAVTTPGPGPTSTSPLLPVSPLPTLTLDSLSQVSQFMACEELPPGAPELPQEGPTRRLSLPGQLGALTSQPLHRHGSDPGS
row,SMILES,"hERG current change (%, negative = inhibition) at 10uM"
1,CC1(C)CC(=O)C(C=NCC2CCN(C(=S)Nc3cccc(Cl)c3)CC2)=C(O)C1,-62.4%
2,N=c1c(C(=O)NC2CCCCC2)cc2c(=O)n3ccccc3nc2n1CCc1ccccc1,-81.1%
3,O=C(CC1(O)C(=O)Nc2ccccc21)c1ccc(-n2cccc2)cc1 (centres unmarked),2.85%
4,O=C(NCCc1ccc(C(F)(F)F)cc1)C1CC(=O)N(c2ccc3c(c2)OCCO3)C1 (centres unmarked),-2.97%
5,O=C(NCCC(=O)N1CCN(c2ccccc2O)CC1)c1ccc(Br)cc1,-13.3%
6,O=C1CSC(c2ccccc2)N1CCc1ccccc1 (centres unmarked),1.82%
7,CC(C)N(C(=O)COC(=O)c1ccccc1C(=O)N1CCN(c2ccc(F)cc2)CC1)C(C)C,-55.9%
8,CCn1c(P(C)(=O)[O-])nc2ccccc21.[Na+],8.91%
9,COc1ccc(NC(=O)CN(C)C(=O)CN2C(=O)NC3(CCCCC3)C2=O)cc1,3.29%
10,Cc1ncc(CN2CCCC(CCC(=O)NCc3ccccc3F)C2)s1 (centres unmarked),17.8%
11,O=C(Nc1ccc(Cl)cc1F)C1CC1c1ccccc1 (centres unmarked),12.6%
12,CN1CCN(Cc2nc3cc(NC(=O)COc4ccc([N+](=O)[O-])cc4)ccc3n2C)CC1,9.29%
13,Cc1cc(C(C)(C)C)cc(C)c1C(=O)O,0.0126%
14,C=CCOc1nc2c(c(=O)n(Cc3ccc(Cl)cc3)c(=O)n2C)n1C,-2.66%
15,COC(=O)c1sccc1NC(=O)Nc1ccc(OC)cc1OC,-20.3%
16,Cc1ccc(-c2noc(CN3CCCCC3)n2)cc1,34.6%
17,CCC1(C)Cc2c(sc3nc(SC)nc(NCCN(C)C)c23)CO1 (centres unmarked),-42.9%
18,COc1ccccc1C(=O)NCCC(=O)N1CCN(c2cccc(C(F)(F)F)c2)CC1,-21.7%
19,C=C1CCN(c2ccc(C(=O)NCc3ccc(OC)cc3)cc2[N+](=O)[O-])CC1,-7.55%
20,O=C(CSc1nnc(-c2ccncc2)n1Cc1ccco1)Nc1ccccc1F,-20.4%
21,CCCCOP(=O)(c1ccc(N(C)C)cc1)C(O)c1ccc(N(C)C)cc1 (centres unmarked),-5.3%
22,CCOC(=O)C1CCCN(C(=O)/C=C/c2ccc(Cl)cc2)C1 (centres unmarked),-59.9%

row,SMILES,"hERG current change (%, negative = inhibition) at 10uM"
1,CN(C)CCN=Cc1c(O)n(Cc2ccccc2)c(=O)c2ccccc12,-52.2%
2,CCOC(=O)c1[nH]ncc1CN1CCN(Cc2ccc(C)cc2)C(CCO)C1 (centres unmarked),-38.8%
3,CCOC(=O)C1=C(C)NC(=O)NC1,-3.56%
4,c1ccc(Cn2c(CNc3nc4ccccc4n3CCN3CCCCC3)nc3ccccc32)cc1,-68.5%
5,Nc1ccc(-c2cnc[nH]2)cc1[N+](=O)[O-],-0.302%
6,Cc1ccc(S(=O)(=O)N2CCN(C(=O)COC(=O)CCc3ccccc3)CC2)c(C)c1,-8.38%
7,CCn1c(CCNC(=O)c2cccs2)nnc1SCC(=O)Nc1cccc(Cl)c1,-64.5%
8,Cc1ccc(C(=O)c2coc3ccc(O)c(CN4CCN(C)CC4)c23)cc1,-51.2%
9,O=C(CN1CCCCCC1)N/N=C/c1ccc(Cl)c(Cl)c1,-60%
10,Cc1ccc(C(C)C)c(OCC(=O)Nn2c(=O)[nH]c3ccccc3c2=O)c1,-12.6%
11,Cc1c(C(=O)NCCN2CCOCC2)oc2ccc(Br)cc12,-15%
12,O=c1c2ccccc2nc(-c2ccoc2)n1CCc1ccccc1,-3.87%
13,CCn1nnc(NC(=O)c2ccc(Br)o2)n1,13.7%
14,CCOC(=O)c1cnc2c(Cl)cccc2c1NCCCN1CCOCC1,-44.7%
15,Cc1ccc(C(=O)NCCCN2CCOCC2)c(Cl)c1,13%
16,CC1CCN(C(=O)C2CCCN(c3ncnc4c3nc3n4CCCCC3)C2)CC1 (centres unmarked),-41.5%
17,Cc1ccc(CN2CCC(c3cc(-c4ccc(Cl)cc4)n[nH]3)CC2)cc1,-78.8%
18,CC(C)c1ccc(C(=O)NCCCN2CCN(CCCNC(=O)c3ccc(C(C)C)cc3)CC2)cc1,-84.3%
19,Cc1ccc(C(=O)N/C(=C\c2cn(C)c3ccccc23)C(=O)NCCCN2CCOCC2)cc1,0.137%
20,COc1cccc(CN(C)C(=O)c2ccc3nccnc3c2)c1,-6.89%
21,Cc1ccc(CNC(=O)C2CCC(=O)N(CCc3cccc(F)c3)C2)cc1 (centres unmarked),-38%
22,CN(C)S(=O)(=O)c1ccc(N=Cc2c(C(F)(F)F)[nH][nH]c2=O)cc1,23%

row,SMILES,"hERG current change (%, negative = inhibition) at 10uM"
1,CCSc1sccc1C1C(C#N)=C(N)N(c2cccnc2)C2=C1C(=O)CC(C)(C)C2 (centres unmarked),-50.4%
2,O=C(NCc1n[nH]c(=S)n1-c1cccc(C(F)(F)F)c1)c1ccc(S(=O)(=O)N2CCCCC2)cc1,16.5%
3,COc1ccc(CNc2nc3ccccc3n2CCN2CCCCC2)c(OC)c1,-84.4%
4,NC(=O)C1CCN(CC(=O)Nc2cc(Cl)ccc2Oc2ccccc2)CC1,-67%
5,OC1(C(F)(F)F)CC(c2ccc3ccccc3c2)=NO1 (centres unmarked),4.45%
6,Cc1nc2nc(-c3ccc(F)cc3)cn2nc1C,7.58%
7,COc1ccc(NC(=O)CN(c2ccc(OC)c(Cl)c2)S(=O)(=O)c2ccccc2)c(OC)c1,8.77%
8,OCC(Br)CBr (centres unmarked),23%
9,Cc1ccc(S(=O)(=O)N(C)CC(=O)N2CCCc3ccccc32)cc1,-16.1%
10,CCc1ccc(NC(=O)CN2CC(c3ccccc3)CC2=O)cc1 (centres unmarked),-27.6%
11,COC(=O)C1C(=O)C2=C(CC1C)Nc1ccccc1NC2c1ccc(C)s1 (centres unmarked),12.8%
12,Cc1cc(-c2cccs2)c2c(n1)sc1c(=O)[nH]c(=O)[nH]c12,5.3%
13,CCN(CC)c1ccc(N2C(=NC(=O)C3CCCO3)SC3CS(=O)(=O)CC32)cc1 (centres unmarked),3.6%
14,O=[N+]([O-])c1ccccc1N(CC1CO1)S(=O)(=O)c1ccccc1 (centres unmarked),2.02%
15,CCn1c(SCc2ccc(C#N)cc2)nnc1-c1cccc(Cl)c1,-73.6%
16,Cc1ncc(CN2CCCC(C(=O)Nc3ccc(-c4cccc(F)c4)cc3)C2)cn1 (centres unmarked),-73.2%
17,COc1ccc(N(CC(=O)Nc2cc(Cl)ccc2C)S(=O)(=O)c2c(C)noc2C)cc1,16.7%
18,Cc1cccn2c(=O)nc(SCC(=O)Nc3ccc4c(c3)OCO4)nc12,-5.58%
19,CC(=O)c1cccc(OCC(=O)N2CCN(CC(=O)Nc3cccc(F)c3)CC2)c1,-42.2%
20,Cc1ccc(-n2nc3c(=O)n(CC(=O)NC(C)CCc4ccccc4)nc(C)c3c2C)cc1 (centres unmarked),6.77%
21,COc1ccc(C(=O)NC(=S)N2CCN(c3ccc([N+](=O)[O-])cc3)CC2)cc1,-49.2%
22,O=C(C#Cc1ccccc1)Nc1ccc(F)cc1,10.1%

row,SMILES,"hERG current change (%, negative = inhibition) at 10uM"
1,Cc1csc(CNC(=O)c2ccc(OC3CCN(CCc4ccccc4)CC3)cc2)n1,-55.3%
2,O=C(COc1ccc(Cl)cc1)Nc1ccc(N2CCN(C(=O)c3ccco3)CC2)cc1,-21.1%
3,CCc1cc2c(=O)[nH]cnc2s1,-3.48%
4,CCc1ccc2c(c1)C1(SC(NC(C)=O)=NN1C(C)=O)C(=O)N2CC (centres unmarked),-0.0665%
5,COc1cc(OC)cc(C(=O)N2CCC(N3CCCCCC3)CC2)c1,-5.77%
6,CCCCOc1ccc(C(=O)N/C(=C/C=C/c2ccccc2)C(=O)NC)cc1,-75.2%
7,CCOC(=O)c1cnc2c(Cl)cc(Cl)cc2c1NCCCN1CCOCC1,-4.47%
8,CC1CN(Cc2ccccc2)c2nc3c(c(=O)n(CC(N)=O)c(=O)n3C)n2C1 (centres unmarked),14.5%
9,CCC(=O)Nc1ccc(C(=O)CSc2nnc(-c3ccc(NS(=O)(=O)CC)cc3)o2)cc1OC,5.26%
10,CCN1CCN(S(=O)(=O)c2ccc(C(=O)Nc3sc4c(c3C(N)=O)CCN(CC)C4)cc2)CC1,12.4%
11,Cc1ccc(C(=O)N/C(=C\c2ccc(-c3ccc(Br)cc3)o2)C(=O)NCCCN(C)C)cc1,-80.3%
12,COc1ccc(/C=N/Nc2ccc([N+](=O)[O-])cc2)cc1O,10.1%
13,COCCn1c(SCC(=O)Nc2cccc(S(N)(=O)=O)c2)nc2cc(Cl)ccc2c1=O,-38.8%
14,CCOC(=O)C1CCCN(C(=O)c2cc(-c3ccc(C)cc3)nc3ccccc23)C1 (centres unmarked),-37.6%
15,Cc1nc2ccccc2c(=O)n1C1CCCCCC1,-7.64%
16,Cc1cc(C)c(OCCCCN(C)C)c(Br)c1.O=C(O)C(=O)O,-41.5%
17,O=C(/C=C/c1ccco1)Nc1ccc(N2CCCC2)cc1,10.5%
18,Cc1ccc(NC(=S)N2CCN(S(=O)(=O)c3c(F)cccc3F)CC2)cc1C,-17.6%
19,COc1cc(S(=O)(=O)N2CCCCC2)ccc1NC(=O)c1ccncc1,-30.8%
20,Cc1cc(NC(=O)CSc2nc3c(sc4ccccc43)c(=O)n2CCc2ccccc2)n[nH]1,-19.6%
